Screening data from PubChem BioAssay.
The list is not random: actives were taken first. Their share in the collection is about 5.4%.
RORg inh: inhibitors of mouse ROR gamma transcriptional activity; Drosophila S2 Gal4-RORgamma UAS-luciferase reporter, 20 h; Potency, µM (series often up to 53.6 µM), hits mostly inhibitors; P51450; 310,000 compounds, 5.4% hits; note: nearly all actives have a fitted effect of over 60% in size
Target sequence (P51450 whole entry, looked up, the tested form may be a part): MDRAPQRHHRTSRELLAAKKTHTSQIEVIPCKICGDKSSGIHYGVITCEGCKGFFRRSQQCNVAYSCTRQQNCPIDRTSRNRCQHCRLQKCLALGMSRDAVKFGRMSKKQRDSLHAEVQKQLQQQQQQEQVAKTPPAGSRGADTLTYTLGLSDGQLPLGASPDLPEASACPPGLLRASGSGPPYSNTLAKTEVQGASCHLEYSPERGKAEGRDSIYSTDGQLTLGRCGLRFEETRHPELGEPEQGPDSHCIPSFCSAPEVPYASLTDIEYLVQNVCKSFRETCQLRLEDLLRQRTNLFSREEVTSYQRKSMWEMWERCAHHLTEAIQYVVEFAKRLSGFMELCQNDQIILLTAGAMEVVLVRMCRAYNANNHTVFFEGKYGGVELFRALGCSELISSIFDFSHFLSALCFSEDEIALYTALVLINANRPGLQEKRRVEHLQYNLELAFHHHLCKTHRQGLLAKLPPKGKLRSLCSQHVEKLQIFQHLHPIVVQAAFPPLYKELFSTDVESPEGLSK
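Schneider cells (Drosophila), stable Gal4 DBD–ROR gamma + UAS-luc; 1 hr cmpd preincubation; Cu2+ induction 700 uM final; 20 hr ambient; luminescence.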
Six1-Eya2 inh: blocks human Six1 binding to Eya2; Q15475+O00167; AlphaScreen GST-Six1/His-Eya2 binding, biochemical; active compounds read low; activity change, % (no concentration beside the values); 360,000 compounds, 0.56% hits; AID 651725; in the data active = activity change below about -65%; inconclusive = mostly about -30% to -63%
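Six1/Eya2 binding was read as AlphaScreen signal after compounds were pinned into GST-Six1 plus His-tagged Eya2 (5X stock 250/500 nM) in pH 8.0 Tris/NaCl/TCEP buffer, beads added, then incubated 1 h, 37 C, dark.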
p53 reactivation: mutant p53 re-activation in reporter cells. H1299 p53-A138V BP100-luciferase reporter, luminescence, 24 h. Potency, µM (titrated, usually from 92.2 µM), most hits filed as activators. 320,000 compounds, 0.063% hits; note: nearly all actives have a fitted effect of over 45% in size
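H1299 (p53-null), stable ts p53-A138V + BP100-Luc; 1000 cells/well, Opti-MEM/10% FBS; cpd 4 pt, 1:5; 24 h, 37 deg C, 5% CO2; detection reagent 10 min RT; luminescence.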
VP16 counter: inhibits Gal4-VP16 luciferase reporter, ROR gamma counter-screen. 310,000 compounds, 3.5% hits. Potency, µM (top dose mostly 53.6 µM), hits mostly inhibitors. AID 2546. Drosophila S2 Gal4-VP16 UAS-luciferase, luminescence, 20 h;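 note: Gal4-VP16 expression switched on by copper sulfate through the metallothionein promoter; nearly all actives have a fitted effect of over 50% in size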
CtBP-E1A inh: inhibitors of CtBP/E1A interaction | AlphaScreen GST-E1A/His-CtBP binding, 1536-well; active compounds read low | activity change, % (concentration not given with the values) | 340,000 compounds, 0.49% hits | AID 651724; in the data active = activity change below about -65%; inconclusive = mostly about -30% to -63%
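Steps: dispense buffer (Tris pH 8.0, NaCl 300 mM, TCEP 1 mM, BSA, Tween 20); add 5X protein mix (GST-E1A, His-CtBP, 125 nM each); pin 23 nL compound; 2 h at 37 °C, dark; add 5X beads (50 ug/mL); 1 h; read.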
Numbers stand for hits; 0 = inactive; ? = inconclusive; - = no result shown; [ ] = dose if it differs, or a comment. Unless noted, calls come from the whole dose curve; as a rule, active = well fitted curve in the direction sought with a large enough effect; inconclusive = small, poorly fitted or top-dose-only effect, or another doubt; inactive = no such curve, though single readings can be large; an effect the other way counts as inactive or inconclusive.

SMILES | RORg inh | Six1-Eya2 inh | p53 reactivation | VP16 counter | CtBP-E1A inh
CN1CCN(C(=O)c2ccc3c(=O)n(Cc4ccc(Cl)cc4)c(=S)[nH]c3c2)CC1 | 7.08µM | 0 | 0 | ? | 0
CC[C@]12CCCN3CCc4c(n(c5ccccc45)C(=O)C1)[C@H]32 | 0 | - | - | 0 | -
Cc1nnsc1S(=O)c1ccc(Cl)cc1 (stereo not drawn) | 0 | 0 | 0 | 0 | -
C=CCN1C(=O)N/C(=C/c2ccc(N3CCOCC3)o2)C1=O | 7.08µM | - | 0 | 5.01µM | -
Cc1cc(C)c(CC(=O)c2ccccc2)c(C)c1 | - | 0 | - | - | 0
O=C(N[C@H](CO)Cc1ccccc1)c1ccco1 | - | 0 | - | - | 0
Cc1ccc(C(C)C)c(OCc2ccc(C(=O)N/N=C/c3ccc(O)c(O)c3)cc2)c1 | ? | 0 | 0 | 35µM | 0
C=CCNC(=S)NNc1nc(Nc2ccccc2)nc(N2CCCCC2)n1 | 3.98µM | 0 | 0 | ? | -
CCn1c(=O)cc(C(=O)OC)sc1=Nc1ccc(F)c(F)c1 | 22.4µM | 0 | 0 | ? | 0
COC(=O)C1=C(C)N(Cc2ccccc2)C(=S)N[C@H]1c1ccccc1 | 3.2µM | 0 | 0 | 16µM | 0
O=C(CCCOc1ccc(Cl)cc1Cl)N/N=C/c1cccc([N+](=O)[O-])c1 | 0 | 0 | 0 | 0 | 0
COc1cccc(Nc2ncc3nc(-c4cn(C)c5ccccc45)c(=O)n(C[C@H]4CCCO4)c3n2)c1 | 0 | - | - | 0 | -
CS(=O)(=O)c1ccc(C(=O)Nc2ccc(N3CCOCC3)cc2)c(Cl)c1 | 0 | 0 | 0 | 0 | 0
Cc1cccc(C)c1NC(=O)CS(=O)CC(=O)NCC1OCCc2ccccc21 (stereo not drawn) | 0 | 0 | 0 | 0 | 0
Fc1ccc2nc(Nc3nc4cc5c(cc4s3)OCCO5)sc2c1 | 11.2µM | 0 | ? | 12.6µM | 0
CC(=O)N1CC(=O)N=C1SCC(=O)Nc1nc(-c2ccccc2)c(-c2ccccc2)s1 | 7.08µM | 0 | 0 | 7.94µM | 0
CN(C)CC(=O)Nc1nc(-c2ccccc2)cs1 | 11µM | 0 | 0 | ? | 0
NC(=S)Nc1ccc(Cl)c(Cl)c1 | 0 | 0 | 0 | 0 | -
Cc1nc2cnc(N3CCN(C)CC3)nc2n(C2CC2)c1=O | 0 | - | - | 0 | -
S=c1[nH]nc(-c2ccco2)n1-c1ccccc1Cl | 6.3µM | 0 | 0 | 18µM | 0
O=S(=O)(c1ccc(S(=O)(=O)N2CCCC2)cc1)N1CCCCCC1 | 0 | 0 | 0 | 0 | 0
CCOc1ccc2c(c1)ncn2Cc1ccccc1 | 11µM | 0 | 0 | 0 | 0
Cc1ccc(SCCC(=O)N/N=C/c2ccccc2O)cc1 | 0.63µM | 0 | ? | 0.63µM | 0
COC(=O)c1ccc(OCC(=O)c2ccc(C)c(C)c2)cc1 | ? | 0 | 0 | ? | 0
CCn1c(SCC#N)nc2c(c1=O)C1(CCCC1)Cc1ccccc1-2 | 0 | 0 | 0 | 0 | 0
SMILES | RORg inh | Six1-Eya2 inh | p53 reactivation | VP16 counter | CtBP-E1A inh
S=c1[nH]nc(-c2cc(-c3ccccc3)n[nH]2)n1/N=C/c1ccccc1 | 0 | 0 | 0 | 0 | 0
O=C(/C=C/c1ccccc1)Nc1ccc2c(c1)OCCO2 | 10µM | 0 | 0 | 13µM | 0
COc1cccc(C(=O)NC(=S)Nc2nnn(C)n2)c1 | 8.9µM | 0 | 0 | 11µM | 0
CC(C)(C)CC(=O)Nc1nnc(C(F)(F)F)s1 | ? | 0 | 0 | 0 | 0
CC1(C(=O)NNC(=S)NCc2ccco2)CC1(Cl)Cl (stereo not drawn) | 8.9µM | 0 | 0 | 0 | 0
C/C(CCN1CCCc2nc(C)c(C)cc21)=N\O[C@@H](C)CN1CCCc2nc(C)c(C)cc21 | 0[10 µM] | - | - | 0[10 µM] | -
O=C(c1ccc(Cl)c(S(=O)(=O)N2CCCCCC2)c1)N1CCN(c2ccccc2O)CC1 | 0 | 0 | 0 | 0 | 0
Cc1nc(NC2CCCCC2)c2nc(-c3ccccc3)n(CCCN3CCOCC3)c2n1 | 0 | - | - | 0 | -
Cc1ccc(C)c(OCC(=O)O/N=C(\N)c2cccc([N+](=O)[O-])c2)c1 | 0 | 0 | 0 | 0 | 0
C=C1C(=O)[C@]23[C@H](O)[C@H]1CC[C@H]2[C@@]12COC3(O)[C@H](O)[C@@H]1C(C)(C)CC[C@@H]2O | 3.2µM | - | - | 3.5µM | -
Cc1cccc2sc(N(CCCN(C)C)C(=O)c3ccc(S(=O)(=O)N4CCc5ccccc5C4)cc3)nc12 | ? | 0 | 0 | 11µM | 0
Cc1ccc(NC(=O)COC(=O)c2ccc(Cl)nc2)cc1S(=O)(=O)N1CCCCC1 | - | 0 | 0 | - | 0
